Source: the GenesisPotency data set
The whole screen tested about 290,000 compounds, of which about 3,000 (1%) were called active. No stated cut-off is given here; in the data, active means inhibition mostly above about 36% (no sharp cut-off); inactive means mostly below about 34%. Only a selection was taken, and actives are over-represented in it overall.

Molecular target: T1, Nucleotide-binding oligomerization domain-containing protein 1, Homo sapiens (UniProt Q9Y239)
T1 sequence (whole entry): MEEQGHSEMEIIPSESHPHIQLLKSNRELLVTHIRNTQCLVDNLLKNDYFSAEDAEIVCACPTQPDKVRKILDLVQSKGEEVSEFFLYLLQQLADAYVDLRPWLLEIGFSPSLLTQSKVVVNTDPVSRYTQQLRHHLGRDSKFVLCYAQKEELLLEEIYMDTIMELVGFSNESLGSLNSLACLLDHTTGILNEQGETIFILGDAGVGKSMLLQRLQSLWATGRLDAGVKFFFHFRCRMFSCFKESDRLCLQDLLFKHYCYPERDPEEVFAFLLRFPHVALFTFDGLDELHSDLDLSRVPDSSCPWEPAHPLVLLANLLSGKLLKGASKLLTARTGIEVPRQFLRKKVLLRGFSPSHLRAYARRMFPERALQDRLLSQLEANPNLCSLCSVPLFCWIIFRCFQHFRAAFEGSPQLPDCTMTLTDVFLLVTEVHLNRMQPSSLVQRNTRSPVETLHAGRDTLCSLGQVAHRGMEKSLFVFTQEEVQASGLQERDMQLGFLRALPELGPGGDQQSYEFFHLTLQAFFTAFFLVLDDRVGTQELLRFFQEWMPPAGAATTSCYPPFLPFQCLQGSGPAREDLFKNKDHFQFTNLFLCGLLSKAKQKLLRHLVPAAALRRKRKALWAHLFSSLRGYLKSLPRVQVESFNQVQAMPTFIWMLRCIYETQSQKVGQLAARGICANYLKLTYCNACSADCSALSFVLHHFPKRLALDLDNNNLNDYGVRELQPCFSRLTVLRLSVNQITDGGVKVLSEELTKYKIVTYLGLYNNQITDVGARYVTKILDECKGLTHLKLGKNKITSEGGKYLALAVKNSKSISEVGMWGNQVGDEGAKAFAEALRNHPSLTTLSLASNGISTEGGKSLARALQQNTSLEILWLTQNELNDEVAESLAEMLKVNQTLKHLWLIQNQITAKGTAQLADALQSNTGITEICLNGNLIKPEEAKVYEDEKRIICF
Assay: NOD1 signaling inhibitors, primary screen, cell-based, luminescence, uHTS (AID 1578)

outcome, active:
N#CCc1ccc(NC(=O)c2ccc(CN3CCc4ccccc4C3)cc2)cc1
COC(=O)c1ccc(Nc2c([N+](=O)[O-])c(=O)oc3ccccc23)cc1
C/C(=N\Nc1ncnc2sc(C)c(C)c12)c1ccccn1
Cc1sc2ncnc(Sc3nnnn3-c3ccccc3)c2c1C
c1csc(CCNc2ncnc3sc4c(c23)CCC4)c1
O=C(Nc1ccccc1Cl)/C(Cl)=C(\Cl)S(=O)c1ccccc1 (centres undefined)
COc1ccccc1C(=O)Nc1nc2ccccc2[nH]1
COc1ccccc1NS(=O)(=O)c1cccc(-n2c(O)c(C=Nc3ccccc3C(=O)O)c3ccccc3c2=O)c1
Cc1ccc2oc(Nc3nc(-c4ccccc4)cc(=O)[nH]3)nc2c1
O=C(Nc1ccccn1)C1CCN(c2ncnc3c2nc2n3CCCCC2)CC1
Fc1ccccc1/C=N/Nc1nc(-c2ccccn2)nc2ccccc12
Cn1c(=O)c2c(nc(NCc3ccco3)n2C/C=C/c2ccccc2)n(C)c1=O
O=C(NCc1ccccc1)c1sc(=S)n2c1[nH]c(=O)c1ccccc12
COc1cc(F)ccc1CN1CCC(C(=O)Nc2ccc(Oc3ccccc3)nc2)CC1
N#CC1=C(N)N2C(=C(C#N)C1c1ccc(Br)cc1)Nc1ccccc12 (centres undefined)
CCCCCc1cc(O)c2c(C)cc(=O)oc2c1
O=[N+]([O-])c1cc([N+](=O)[O-])c2oc(-c3ccccc3)c(Br)c2c1O
C=CCN(CC=C)C(=S)NC(=O)c1ccc(-c2ccccc2)cc1
COc1ccc2cc3c(N)nn(C(=O)Cc4c[nH]c5ccccc45)c3nc2c1
O=C(COc1ccc2c(-c3ccccc3)cc(=O)oc2c1)Nc1ccc(CCO)cc1
COc1ccc(N(C(=O)CCl)C(C(=O)NCCc2ccccc2)c2cccs2)cc1 (centres undefined)
CCC(C)N(CC(=O)Nc1cccc(C)c1C)C(=O)CCl (centres undefined)
CCC(=O)Nc1cccc(C(=O)/C=C/c2cc(Br)ccc2OC)c1
Oc1ccc(CCNc2ncnc3ccc(Cl)cc23)cc1
O=C(Nc1nc(-c2ccccc2)cs1)C1CCCN(S(=O)(=O)c2ccccc2)C1 (centres undefined)
CCOC(=O)N1CCN(C(=O)c2ccc(Cn3c(=S)[nH]c4cc5c(cc4c3=O)OCO5)cc2)CC1
CC(=O)Cn1ncc(Br)c(Br)c1=O
